This note sets out measurements from the supplement of paper PMC12067093, “Discovery and optimisation of a covalent ligand for TRIM25 and its application to targeted protein ubiquitination” (Chemical Science, 2025).

Targets with the largest changes are over-represented here; the source holds about 21,000 in all.
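Further: competitive chemoproteomic profiling in live THP-1 cells with an iodoacetamide desthiobiotin (IA-DTB) probe, comparing probe-labelled peptide intensities in compound-treated cells against DMSO-treated controls.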

Sequence of UniProt Q8IZH2 (Q8IZH2 whole entry, looked up): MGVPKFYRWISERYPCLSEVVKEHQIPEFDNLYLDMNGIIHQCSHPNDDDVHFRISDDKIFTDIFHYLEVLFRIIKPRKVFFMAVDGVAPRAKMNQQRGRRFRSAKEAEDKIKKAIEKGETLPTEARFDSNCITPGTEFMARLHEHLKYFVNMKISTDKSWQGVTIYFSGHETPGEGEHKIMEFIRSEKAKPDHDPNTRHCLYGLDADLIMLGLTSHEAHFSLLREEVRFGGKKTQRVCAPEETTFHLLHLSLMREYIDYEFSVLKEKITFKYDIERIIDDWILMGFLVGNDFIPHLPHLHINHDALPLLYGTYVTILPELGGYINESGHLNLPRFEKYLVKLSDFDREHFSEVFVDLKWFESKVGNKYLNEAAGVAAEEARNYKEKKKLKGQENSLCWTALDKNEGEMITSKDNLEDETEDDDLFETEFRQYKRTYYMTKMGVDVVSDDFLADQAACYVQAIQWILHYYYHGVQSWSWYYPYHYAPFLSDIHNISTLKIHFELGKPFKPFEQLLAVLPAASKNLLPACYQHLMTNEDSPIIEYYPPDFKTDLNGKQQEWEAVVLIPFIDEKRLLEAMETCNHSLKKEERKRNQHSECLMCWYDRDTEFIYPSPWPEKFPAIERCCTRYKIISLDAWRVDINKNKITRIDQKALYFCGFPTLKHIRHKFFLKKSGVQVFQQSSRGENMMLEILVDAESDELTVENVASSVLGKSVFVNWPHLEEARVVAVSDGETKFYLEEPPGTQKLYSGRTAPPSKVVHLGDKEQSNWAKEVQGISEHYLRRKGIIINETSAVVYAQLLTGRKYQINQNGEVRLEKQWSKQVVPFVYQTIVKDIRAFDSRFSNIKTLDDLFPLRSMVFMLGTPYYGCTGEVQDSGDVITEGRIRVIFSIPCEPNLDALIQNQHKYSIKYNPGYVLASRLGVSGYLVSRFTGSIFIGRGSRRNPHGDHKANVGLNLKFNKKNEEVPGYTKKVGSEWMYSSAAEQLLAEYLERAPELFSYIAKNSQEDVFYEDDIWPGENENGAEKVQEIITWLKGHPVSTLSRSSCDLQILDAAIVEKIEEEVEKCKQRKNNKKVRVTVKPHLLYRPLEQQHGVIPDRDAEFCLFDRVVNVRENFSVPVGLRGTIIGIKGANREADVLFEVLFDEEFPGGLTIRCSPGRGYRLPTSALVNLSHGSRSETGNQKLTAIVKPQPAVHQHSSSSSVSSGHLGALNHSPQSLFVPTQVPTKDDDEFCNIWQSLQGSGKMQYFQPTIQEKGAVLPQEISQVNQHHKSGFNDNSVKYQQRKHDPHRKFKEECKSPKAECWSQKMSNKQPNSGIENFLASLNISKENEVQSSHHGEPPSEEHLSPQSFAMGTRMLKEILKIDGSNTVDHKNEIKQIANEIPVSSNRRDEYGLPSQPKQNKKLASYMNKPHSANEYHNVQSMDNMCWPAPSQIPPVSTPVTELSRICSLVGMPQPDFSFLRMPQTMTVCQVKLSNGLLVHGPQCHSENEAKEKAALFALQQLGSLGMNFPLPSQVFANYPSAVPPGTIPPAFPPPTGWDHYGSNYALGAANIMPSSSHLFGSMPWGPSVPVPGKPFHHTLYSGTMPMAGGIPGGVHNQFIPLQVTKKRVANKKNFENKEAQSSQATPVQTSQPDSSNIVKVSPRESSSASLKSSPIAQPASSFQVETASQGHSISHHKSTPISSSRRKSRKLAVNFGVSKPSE
Sequence of UniProt Q9NUD5 (Q9NUD5 whole entry, looked up): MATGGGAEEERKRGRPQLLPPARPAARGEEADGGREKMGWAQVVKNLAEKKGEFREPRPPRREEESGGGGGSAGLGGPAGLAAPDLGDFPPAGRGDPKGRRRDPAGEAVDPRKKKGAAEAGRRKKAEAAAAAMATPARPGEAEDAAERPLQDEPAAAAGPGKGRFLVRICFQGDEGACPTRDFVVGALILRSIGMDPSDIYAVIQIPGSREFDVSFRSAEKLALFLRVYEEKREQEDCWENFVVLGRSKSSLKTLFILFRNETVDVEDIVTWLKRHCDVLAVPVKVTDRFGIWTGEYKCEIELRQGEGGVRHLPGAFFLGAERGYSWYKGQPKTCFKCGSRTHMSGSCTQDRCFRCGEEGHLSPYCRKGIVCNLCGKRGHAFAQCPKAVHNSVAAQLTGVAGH
Sequence of UniProt Q9ULU4 (Q9ULU4 whole entry, looked up): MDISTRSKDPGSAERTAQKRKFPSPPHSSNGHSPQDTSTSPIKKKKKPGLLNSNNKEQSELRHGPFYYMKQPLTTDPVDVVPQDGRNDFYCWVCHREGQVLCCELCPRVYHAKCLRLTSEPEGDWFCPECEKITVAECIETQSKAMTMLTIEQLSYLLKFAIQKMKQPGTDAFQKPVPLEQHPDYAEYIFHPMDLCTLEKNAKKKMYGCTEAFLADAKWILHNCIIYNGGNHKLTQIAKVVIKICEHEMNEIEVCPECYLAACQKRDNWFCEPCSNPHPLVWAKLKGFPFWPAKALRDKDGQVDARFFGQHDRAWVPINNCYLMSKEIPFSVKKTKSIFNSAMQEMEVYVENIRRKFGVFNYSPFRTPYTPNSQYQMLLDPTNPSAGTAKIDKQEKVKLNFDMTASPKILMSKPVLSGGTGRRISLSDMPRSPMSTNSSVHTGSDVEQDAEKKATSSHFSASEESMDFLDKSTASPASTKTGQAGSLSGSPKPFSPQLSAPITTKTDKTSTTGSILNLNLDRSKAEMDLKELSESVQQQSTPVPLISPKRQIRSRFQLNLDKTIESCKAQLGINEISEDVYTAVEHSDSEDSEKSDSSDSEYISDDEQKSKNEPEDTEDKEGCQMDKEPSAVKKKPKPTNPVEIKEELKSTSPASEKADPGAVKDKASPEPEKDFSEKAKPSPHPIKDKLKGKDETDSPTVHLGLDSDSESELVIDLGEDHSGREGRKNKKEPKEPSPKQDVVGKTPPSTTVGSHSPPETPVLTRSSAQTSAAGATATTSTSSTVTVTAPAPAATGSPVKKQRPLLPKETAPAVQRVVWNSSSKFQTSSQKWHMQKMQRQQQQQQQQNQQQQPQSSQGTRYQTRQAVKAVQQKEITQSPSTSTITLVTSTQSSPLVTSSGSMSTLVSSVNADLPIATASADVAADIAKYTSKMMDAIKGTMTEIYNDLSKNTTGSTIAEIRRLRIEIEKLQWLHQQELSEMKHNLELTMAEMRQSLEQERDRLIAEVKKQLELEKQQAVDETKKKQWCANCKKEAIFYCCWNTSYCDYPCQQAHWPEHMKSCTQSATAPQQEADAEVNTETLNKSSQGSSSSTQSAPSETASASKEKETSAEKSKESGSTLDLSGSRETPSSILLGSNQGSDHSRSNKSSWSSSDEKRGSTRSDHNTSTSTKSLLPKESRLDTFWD
Sequence of UniProt O43670 (O43670 whole entry, looked up): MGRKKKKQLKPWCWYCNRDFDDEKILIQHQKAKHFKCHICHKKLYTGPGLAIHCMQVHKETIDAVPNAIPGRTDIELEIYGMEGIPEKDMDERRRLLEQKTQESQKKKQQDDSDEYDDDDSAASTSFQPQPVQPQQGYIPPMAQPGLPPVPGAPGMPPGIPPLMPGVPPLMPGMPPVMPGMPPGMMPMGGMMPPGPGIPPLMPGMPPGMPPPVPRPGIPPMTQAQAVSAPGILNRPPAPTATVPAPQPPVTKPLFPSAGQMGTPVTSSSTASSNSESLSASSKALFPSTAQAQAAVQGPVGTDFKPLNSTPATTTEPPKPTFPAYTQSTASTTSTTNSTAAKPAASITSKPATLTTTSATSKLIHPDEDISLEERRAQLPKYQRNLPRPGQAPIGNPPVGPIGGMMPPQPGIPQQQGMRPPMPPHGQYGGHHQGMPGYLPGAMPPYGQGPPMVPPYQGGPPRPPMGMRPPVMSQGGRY
Sequence of UniProt Q04917 (Q04917 whole entry, looked up): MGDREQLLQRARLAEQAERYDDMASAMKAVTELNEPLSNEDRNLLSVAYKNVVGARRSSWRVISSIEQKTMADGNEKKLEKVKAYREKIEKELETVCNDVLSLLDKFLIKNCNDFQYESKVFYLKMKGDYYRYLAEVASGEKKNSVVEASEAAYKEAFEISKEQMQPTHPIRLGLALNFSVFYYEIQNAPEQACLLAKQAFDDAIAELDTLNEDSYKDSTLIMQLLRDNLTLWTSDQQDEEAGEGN
Sequence of UniProt Q8N1W2 (Q8N1W2 whole entry): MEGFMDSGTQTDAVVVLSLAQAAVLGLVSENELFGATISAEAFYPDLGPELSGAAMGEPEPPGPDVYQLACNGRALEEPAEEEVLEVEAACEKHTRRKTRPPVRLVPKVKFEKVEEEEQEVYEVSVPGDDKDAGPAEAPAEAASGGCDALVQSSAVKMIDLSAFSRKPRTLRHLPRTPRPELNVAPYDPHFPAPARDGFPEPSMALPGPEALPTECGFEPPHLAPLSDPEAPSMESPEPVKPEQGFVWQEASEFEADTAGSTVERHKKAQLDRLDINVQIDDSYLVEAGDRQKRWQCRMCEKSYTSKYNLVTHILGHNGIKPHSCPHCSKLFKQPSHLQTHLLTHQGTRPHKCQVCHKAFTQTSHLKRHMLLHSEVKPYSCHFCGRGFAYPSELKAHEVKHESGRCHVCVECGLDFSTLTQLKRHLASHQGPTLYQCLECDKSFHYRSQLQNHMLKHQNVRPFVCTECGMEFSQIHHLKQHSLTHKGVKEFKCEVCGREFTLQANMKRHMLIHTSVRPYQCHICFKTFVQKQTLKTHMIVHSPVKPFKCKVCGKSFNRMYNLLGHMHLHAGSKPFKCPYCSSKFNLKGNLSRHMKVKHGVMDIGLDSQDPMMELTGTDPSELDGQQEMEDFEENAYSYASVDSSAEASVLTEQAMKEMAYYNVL
Sequence of UniProt Q8TCF1 (Q8TCF1 whole entry, looked up): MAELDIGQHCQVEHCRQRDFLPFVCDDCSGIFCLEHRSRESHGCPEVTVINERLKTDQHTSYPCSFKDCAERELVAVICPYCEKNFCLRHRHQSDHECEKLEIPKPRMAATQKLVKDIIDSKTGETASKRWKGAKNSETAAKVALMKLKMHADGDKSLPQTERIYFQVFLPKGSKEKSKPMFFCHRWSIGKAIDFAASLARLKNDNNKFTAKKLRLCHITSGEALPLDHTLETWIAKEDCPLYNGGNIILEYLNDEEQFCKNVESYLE

Compound in one test: CC1Cc2ccccc2N1C(=O)C1CCCN(C1)C(=O)CCl (mixture of isomers) [TRIM25 ligand 11 (diastereomer mixture)]
In words: probe-labelled cysteine peptide fold change vs DMSO (competition) (log2 fold change); higher = less target engagement (more negative = stronger competition). The note with it: 10 µM; THP-1; incubation time: 4 h.
For “ZFYVE27_Q5T4F4_353_RYPTNNFGNCTGCSATFSVLK (UniProt Q5T4F4)”, the “probe-labelled cysteine peptide fold change” value is -0.247.

As to “ZNF687_Q8N1G0_576_CSLLLHAR (UniProt Q8N1G0)”, the “probe-labelled cysteine peptide fold change” value was 0.101.

Regarding “ZNFX1_Q9P2E3_1416_CGHVEGLLYGGLLVK (UniProt Q9P2E3)”, the “probe-labelled cysteine peptide fold change” value was -0.0464.

Regarding “ZNF316_A6NFI3_861_CADCGR (UniProt A6NFI3)”, the “probe-labelled cysteine peptide fold change” value was determined as 0.139.

For the target “YES1_P07947_255_LTTVCPTVKPQTQGLAK (UniProt P07947)”, the “probe-labelled cysteine peptide fold change” value is -0.0129.

Turning to “ZFAND1_Q8TCF1_64_LKTDQHTSYPCSFK (UniProt Q8TCF1)”, the “probe-labelled cysteine peptide fold change” value is -0.0624.

For the target “ZW10_O43264_650_LGIVWQDVLPVNIYCK (UniProt O43264)”, the “probe-labelled cysteine peptide fold change” value came out at 0.0783.

Regarding “ZNF417_Q8TAU3_56_DVMLENLALISSLGCWCGSK<|>ZNF587_Q96SQ5_56_DVMLENLALISSLGCWCGSK (UniProt Q96SQ5+Q8TAU3)”, the “probe-labelled cysteine peptide fold change” value came to 0.112.

With “ZNF710_Q8N1W2_91_ALEEPAEEEVLEVEAACEK (UniProt Q8N1W2)”, the “probe-labelled cysteine peptide fold change” value is 0.158.

For “XRN1_Q8IZH2_16_YPCLSEVVK (UniProt Q8IZH2)”, the “probe-labelled cysteine peptide fold change” value is 0.0639.

As for “YWHAH_Q04917_97_ELETVCNDVLSLLDK (UniProt Q04917)”, the “probe-labelled cysteine peptide fold change” value was -0.1.

For the target “ZW10_O43264_588_LGTECFLAQMR (UniProt O43264)”, the “probe-labelled cysteine peptide fold change” value came to 0.647.

As for “ZBTB7A_O95365_34_TQGLLCDVVILVEGR (UniProt O95365)”, the “probe-labelled cysteine peptide fold change” value was 0.149.

In the case of “ZNF207_O43670_54_KLYTGPGLAIHCMQVHK (UniProt O43670)”, the “probe-labelled cysteine peptide fold change” value is -0.6.

In the case of “ZNF691_Q5VV52_230_THLEPAPYICCECGK (UniProt Q5VV52)”, the “probe-labelled cysteine peptide fold change” value is -0.272.

With “XRN2_Q9H0D6_296_HDELADSLPCAEGEFIFLR (UniProt Q9H0D6)”, the “probe-labelled cysteine peptide fold change” value came to 0.409.

Turning to “XRN2_Q9H0D6_736_FSLDEEAILPDQIVCSPVPMLR (UniProt Q9H0D6)”, the “probe-labelled cysteine peptide fold change” value came out at 0.234.

As to “XRN2_Q9H0D6_296_GKHDELADSLPCAEGEFIFLR (UniProt Q9H0D6)”, the “probe-labelled cysteine peptide fold change” value worked out at 0.0997.

In the case of “ZNF280D_Q6N043_323_CFSCLK (UniProt Q6N043)”, the “probe-labelled cysteine peptide fold change” value came out at 0.0838.

In the case of “YES1_P07947_42_YRPENTPEPVSTSVSHYGAEPTTVSPCPSSSAK (UniProt P07947)”, the “probe-labelled cysteine peptide fold change” value is -0.0245.

For the target “ZW10_O43264_568_LAPILCDGTATFVDLVPGFR (UniProt O43264)”, the “probe-labelled cysteine peptide fold change” value is 0.117.

In the case of “ZMYND8_Q9ULU4_106_EGQVLCCELCPR (UniProt Q9ULU4)”, the “probe-labelled cysteine peptide fold change” value came to 0.247.

As for “ZCCHC3_Q9NUD5_238_REQEDCWENFVVLGR (UniProt Q9NUD5)”, the “probe-labelled cysteine peptide fold change” value was 0.192.

The test is the same for the next values; noted with them: 50 µM; THP-1; incubation time: 4 h.
“ZFYVE27_Q5T4F4_353_RYPTNNFGNCTGCSATFSVLK (UniProt Q5T4F4)”: the “probe-labelled cysteine peptide fold change” value is -0.0647.

Turning to “ZNF687_Q8N1G0_576_CSLLLHAR (UniProt Q8N1G0)”, the “probe-labelled cysteine peptide fold change” value amounted to 0.0491.

“ZNFX1_Q9P2E3_1416_CGHVEGLLYGGLLVK (UniProt Q9P2E3)”: the “probe-labelled cysteine peptide fold change” value was -0.153.

Consider “ZNF316_A6NFI3_861_CADCGR (UniProt A6NFI3)”, for which the “probe-labelled cysteine peptide fold change” value turned out to be 0.163.

In the case of “YES1_P07947_255_LTTVCPTVKPQTQGLAK (UniProt P07947)”, the “probe-labelled cysteine peptide fold change” value is -0.34.

On to “ZFAND1_Q8TCF1_64_LKTDQHTSYPCSFK (UniProt Q8TCF1)”, for which the “probe-labelled cysteine peptide fold change” value is -0.388.

With “ZW10_O43264_650_LGIVWQDVLPVNIYCK (UniProt O43264)”, the “probe-labelled cysteine peptide fold change” value is 0.0695.

With “ZNF417_Q8TAU3_56_DVMLENLALISSLGCWCGSK<|>ZNF587_Q96SQ5_56_DVMLENLALISSLGCWCGSK (UniProt Q96SQ5+Q8TAU3)”, the “probe-labelled cysteine peptide fold change” value worked out at 0.104.

Turning to “ZNF710_Q8N1W2_91_ALEEPAEEEVLEVEAACEK (UniProt Q8N1W2)”, the “probe-labelled cysteine peptide fold change” value is -0.171.

“XRN1_Q8IZH2_16_YPCLSEVVK (UniProt Q8IZH2)”: the “probe-labelled cysteine peptide fold change” value was found to be 0.0149.

With “YWHAH_Q04917_97_ELETVCNDVLSLLDK (UniProt Q04917)”, the “probe-labelled cysteine peptide fold change” value is -0.178.

As for “ZW10_O43264_588_LGTECFLAQMR (UniProt O43264)”, the “probe-labelled cysteine peptide fold change” value worked out at 0.508.

As to “ZBTB7A_O95365_34_TQGLLCDVVILVEGR (UniProt O95365)”, the “probe-labelled cysteine peptide fold change” value was -0.0545.

For “ZNF207_O43670_54_KLYTGPGLAIHCMQVHK (UniProt O43670)”, the “probe-labelled cysteine peptide fold change” value is -0.388.

For “ZNF691_Q5VV52_230_THLEPAPYICCECGK (UniProt Q5VV52)”, the “probe-labelled cysteine peptide fold change” value is -0.8.

With “XRN2_Q9H0D6_296_HDELADSLPCAEGEFIFLR (UniProt Q9H0D6)”, the “probe-labelled cysteine peptide fold change” value is -0.0107.

On to “XRN2_Q9H0D6_736_FSLDEEAILPDQIVCSPVPMLR (UniProt Q9H0D6)”, for which the “probe-labelled cysteine peptide fold change” value came out at 0.0197.

For the target “XRN2_Q9H0D6_296_GKHDELADSLPCAEGEFIFLR (UniProt Q9H0D6)”, the “probe-labelled cysteine peptide fold change” value is -0.0177.

Take “ZNF280D_Q6N043_323_CFSCLK (UniProt Q6N043)”: the “probe-labelled cysteine peptide fold change” value was found to be 0.233.

Turning to “YES1_P07947_42_YRPENTPEPVSTSVSHYGAEPTTVSPCPSSSAK (UniProt P07947)”, the “probe-labelled cysteine peptide fold change” value is -0.239.

With “ZW10_O43264_568_LAPILCDGTATFVDLVPGFR (UniProt O43264)”, the “probe-labelled cysteine peptide fold change” value is 0.00333.

As for “ZMYND8_Q9ULU4_106_EGQVLCCELCPR (UniProt Q9ULU4)”, the “probe-labelled cysteine peptide fold change” value was 0.0715.

As for “ZCCHC3_Q9NUD5_238_REQEDCWENFVVLGR (UniProt Q9NUD5)”, the “probe-labelled cysteine peptide fold change” value came to 0.112.
